Reference: PubChem BioAssay
Activity calls are given as the source filed them. Unless noted, no rule for the calls is given here.

Legend:
[1] = test system: Wnt5a (protein binding on small-molecule microarray); assay: Wnt5a binders on small-molecule microarray, primary screen, biophysical, 635/667 nm fluorescence (AID 1142); conditions: 635 nm fluorescence, higher = more signal;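 also: fluorescence read at 667 nm with signal to noise per printed feature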
[2] = cell viability in Huh7 cells, primary screen, cytotoxicity control for HCV replication inhibitor project, CellTiter-Glo luminescence, basal, 48 h (AID 1143); conditions: Huh7 HCV replicon, higher = more signal, called active from +8 up or from −8 down;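 also: Huh7 hepatoma cells carrying a hepatitis C replication reporter with no stimulus; test concentration not given here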
[3] = P. aeruginosa biofilm formation inhibitors, primary screen, PAO1 strain, BacTiter-Glo luminescence, LB-PBS (AID 1144); conditions: 12 h, higher = more signal
[4] = CREB reporter modulators without forskolin, primary screen, cell-based, PC12, CRE-LacZ reporter, unstimulated (AID 1145); conditions: no forskolin, luminescence, 4.5 h, higher = more signal, called active from +8 up or from −8 down
[5] = CREB reporter modulators under forskolin, primary screen, cell-based, PC12, CRE-LacZ reporter, forskolin-stimulated (AID 1146); conditions: luminescence, 4.5 h, higher = more signal, called active from +8 up or from −8 down;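 also: PC12 cells with 6xCRE LacZ reporter stimulated by forskolin 10 µM; beta-galactosidase reporter signal reflecting CREB driven transcription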
[6] = target: Streptavidin (Streptomyces avidinii) (UniProt P22629); assay: streptavidin binders on small-molecule microarray, primary screen, artefact control for SMM compound annotation, biophysical, 635/667 nm fluorescence (AID 1147); conditions: streptavidin binding, higher = more signal;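 also: signal reflects streptavidin binding to arrayed compounds as a control protein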
Streptavidin (Streptomyces avidinii), sequence (P22629 whole entry, looked up): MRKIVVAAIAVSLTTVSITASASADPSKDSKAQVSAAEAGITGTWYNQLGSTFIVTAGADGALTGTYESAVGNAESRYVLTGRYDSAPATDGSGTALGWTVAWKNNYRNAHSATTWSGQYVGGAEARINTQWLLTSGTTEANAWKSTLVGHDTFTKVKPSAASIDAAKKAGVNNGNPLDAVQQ

[7] = small-molecule binders of probe aInhba, primary screen, biochemical, small-molecule microarray, 635/667 nm fluorescence (AID 1148); conditions: higher = more signal;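 also: score merges 667nm spot fluorescence with signal-to-noise for antibody binding to printed compounds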
Torsin-1A (Homo sapiens) [8] = target: Torsin-1A (Homo sapiens) (UniProt O14656); assay: torsin A binders from cell lysate, primary screen, small-molecule microarray, wild-type, 635/667 nm (AID 1149); conditions: COS7 hTOR1A-WT lysate, 635 nm fluorescence, higher = more signal
Torsin-1A (Homo sapiens), sequence (O14656 whole entry, looked up): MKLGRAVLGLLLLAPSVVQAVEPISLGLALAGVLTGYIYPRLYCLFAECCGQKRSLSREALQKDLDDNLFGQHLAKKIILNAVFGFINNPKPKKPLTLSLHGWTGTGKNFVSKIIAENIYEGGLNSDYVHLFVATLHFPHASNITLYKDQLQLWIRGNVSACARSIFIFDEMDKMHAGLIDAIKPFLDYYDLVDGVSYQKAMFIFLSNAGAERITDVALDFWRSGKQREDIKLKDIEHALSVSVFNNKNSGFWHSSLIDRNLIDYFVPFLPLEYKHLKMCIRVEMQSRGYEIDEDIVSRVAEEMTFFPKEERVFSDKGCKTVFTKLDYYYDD

Torsin-1A (Homo sapiens) [9] = target: Torsin-1A (Homo sapiens) (UniProt O14656); assay: small-molecule binders of mutant TOR1A in lysate, primary screen, cell lysate, small-molecule microarray, COS7 lysate, 635/667 nm fluorescence (AID 1150); conditions: COS7 hTOR1A mutant lysate, 635 nm fluorescence, higher = more signal;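 also: score pools 667 nm emission and signal to noise measuring lysate protein binding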
[10] = test system: Sonic hedgehog protein (Shh); assay: small-molecule binders of Shh protein, primary screen, biochemical, small-molecule microarray, 635/667 nm fluorescence (AID 1151); conditions: small-molecule microarray binding, 635 nm fluorescence; higher = more signal;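 also: Shh protein binding to compounds spotted on small-molecule microarray slides; score combines spot fluorescence intensity with signal-to-noise across triplicate slides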
[11] = E. coli DRC41 culture turbidity changes, primary screen, E. coli filamentation inducer project, strain DRC41, OD650, 48 h (AID 1152);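 also: E. coli MC1000 strain DRC41 lacking acrAB efflux pump and sulA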; conditions: E. coli DRC41 (acrAB sulA), higher = more signal, called active from +8 up or from −8 down
[12] = small-molecule binders of probe aLefty1, primary screen, biochemical, small-molecule microarray, 635/667 nm fluorescence (AID 1153); conditions: higher = more signal;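 also: score merges spot fluorescence with signal-to-noise ratio from the scanned slide images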
[13] = PSAC antagonists in infected red cells, primary screen, cell-based, P. falciparum Indochina, OD700, 1 h (AID 1154); conditions: P. falciparum Indochina infected RBC osmotic lysis, higher = more signal, called active from +8 up or from −8 down
[14] = PSAC antagonists in infected red cells, primary screen, cell-based, P. falciparum Indochina, OD700, 2 h (AID 1155);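 also: lysis reports solute entry through the parasite surface anion channel PSAC; channel blockers reduce lysis of infected cells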; conditions: P. falciparum Indochina infected erythrocytes, osmotic lysis OD700; higher = more signal, called active from +8 up or from −8 down
[15] = osmotic lysis modulators in infected erythrocytes, primary screen, PSAC antagonist project, cell-based, P. falciparum Indochina, OD700, 3 h (AID 1156); conditions: higher = more signal, called active from +8 up or from −8 down
[16] = PSAC antagonists in infected red cells, primary screen, cell-based, P. falciparum Indochina, OD700, 18 h (AID 1157); conditions: P. falciparum Indochina infected erythrocytes, osmotic lysis OD700, 18 h; higher = more signal, called active from +8 up or from −8 down
[17] = modulators of S6 phosphorylation in cells, primary screen, cell-based, A549, cytoblot, luminescence, serum-stimulated (AID 1158); conditions: A549 phospho-S6 cytoblot, 5 h, higher = more signal;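 also: serum-stimulated A549 lung adenocarcinoma cells; signal is phosphorylated S6 detected by cytoblot immunostaining with HRP secondary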
[18] = target: NADPH oxidase 2 (Homo sapiens) (UniProt P04839); assay: NOX2-dependent H2O2 signal modulators, primary screen, NOX inhibitor project, cell-based, HEK293-NOX2, PMA-stimulated, Amplex Red fluorescence (AID 1159); conditions: 45 min, higher = more signal, called active from +8 up or from −8 down; also: test concentration not given here
NADPH oxidase 2 (Homo sapiens), sequence (P04839 whole entry, looked up): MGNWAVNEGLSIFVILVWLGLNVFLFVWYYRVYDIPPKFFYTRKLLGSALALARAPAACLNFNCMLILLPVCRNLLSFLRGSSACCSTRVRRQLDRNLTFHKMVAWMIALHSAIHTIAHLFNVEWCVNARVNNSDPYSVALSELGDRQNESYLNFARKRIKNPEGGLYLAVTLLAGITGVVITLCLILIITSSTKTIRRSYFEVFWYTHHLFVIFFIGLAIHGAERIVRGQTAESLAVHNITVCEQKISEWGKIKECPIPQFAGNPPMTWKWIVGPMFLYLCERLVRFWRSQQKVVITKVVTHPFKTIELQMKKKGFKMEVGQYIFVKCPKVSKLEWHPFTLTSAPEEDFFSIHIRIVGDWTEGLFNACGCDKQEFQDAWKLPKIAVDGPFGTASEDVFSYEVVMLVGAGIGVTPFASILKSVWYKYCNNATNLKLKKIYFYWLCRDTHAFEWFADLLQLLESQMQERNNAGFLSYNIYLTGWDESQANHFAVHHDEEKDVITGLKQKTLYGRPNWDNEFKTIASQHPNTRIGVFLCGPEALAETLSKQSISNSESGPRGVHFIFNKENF

[19] = target: NADPH oxidase 4 (Homo sapiens) (UniProt Q9NPH5); assay: NOX4-dependent H2O2 signal modulators, primary screen, NOX inhibitor project, cell-based, HEK293-NOX4, tetracycline-induced, Amplex Red fluorescence (AID 1160); conditions: 45 min, higher = more signal, called active from +8 up or from −8 down
NADPH oxidase 4 (Homo sapiens), sequence (Q9NPH5 whole entry, looked up): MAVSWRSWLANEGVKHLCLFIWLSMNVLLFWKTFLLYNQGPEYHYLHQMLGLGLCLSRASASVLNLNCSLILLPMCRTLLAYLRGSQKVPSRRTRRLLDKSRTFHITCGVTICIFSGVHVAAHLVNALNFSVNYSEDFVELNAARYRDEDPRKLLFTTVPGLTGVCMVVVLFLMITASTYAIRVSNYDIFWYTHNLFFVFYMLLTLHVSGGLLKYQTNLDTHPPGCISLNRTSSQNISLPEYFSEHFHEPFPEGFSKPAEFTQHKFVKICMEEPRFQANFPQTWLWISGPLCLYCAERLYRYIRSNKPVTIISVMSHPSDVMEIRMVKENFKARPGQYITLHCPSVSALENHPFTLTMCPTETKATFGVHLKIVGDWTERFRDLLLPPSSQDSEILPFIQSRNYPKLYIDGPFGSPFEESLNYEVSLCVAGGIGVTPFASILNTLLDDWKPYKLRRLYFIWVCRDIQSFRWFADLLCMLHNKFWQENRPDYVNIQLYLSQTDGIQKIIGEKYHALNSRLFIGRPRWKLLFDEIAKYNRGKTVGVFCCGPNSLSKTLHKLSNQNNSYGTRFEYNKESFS

[20] = target: NADPH oxidase 5 (Homo sapiens) (UniProt Q96PH1); assay: NOX5-dependent H2O2 signal modulators, primary screen, NOX inhibitor project, cell-based, HEK293-NOX5, Amplex Red fluorescence (AID 1161); conditions: HEK293-NOX5, ionomycin, 45 min, higher = more signal
NADPH oxidase 5 (Homo sapiens), sequence (Q96PH1 whole entry, looked up): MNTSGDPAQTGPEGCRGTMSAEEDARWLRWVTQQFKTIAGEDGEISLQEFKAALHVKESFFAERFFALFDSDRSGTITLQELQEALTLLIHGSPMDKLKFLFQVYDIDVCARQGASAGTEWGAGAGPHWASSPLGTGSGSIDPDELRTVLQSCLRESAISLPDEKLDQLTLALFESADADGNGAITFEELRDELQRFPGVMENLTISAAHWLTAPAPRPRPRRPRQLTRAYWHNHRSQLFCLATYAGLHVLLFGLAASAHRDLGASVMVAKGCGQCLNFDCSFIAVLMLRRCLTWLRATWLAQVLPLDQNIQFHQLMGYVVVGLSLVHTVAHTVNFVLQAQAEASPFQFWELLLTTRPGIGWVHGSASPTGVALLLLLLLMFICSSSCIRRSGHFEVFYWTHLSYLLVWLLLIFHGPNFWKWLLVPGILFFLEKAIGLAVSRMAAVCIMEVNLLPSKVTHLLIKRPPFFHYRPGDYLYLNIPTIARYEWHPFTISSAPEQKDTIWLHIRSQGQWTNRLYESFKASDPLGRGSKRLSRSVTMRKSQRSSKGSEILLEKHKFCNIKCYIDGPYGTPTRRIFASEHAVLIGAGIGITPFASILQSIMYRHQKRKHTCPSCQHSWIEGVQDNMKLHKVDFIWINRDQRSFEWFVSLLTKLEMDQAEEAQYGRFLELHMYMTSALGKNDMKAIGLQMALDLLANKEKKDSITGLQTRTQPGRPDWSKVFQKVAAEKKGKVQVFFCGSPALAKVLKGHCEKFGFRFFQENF

Structure (SMILES)	composite z-score [1]	z-score [2]	z-score [3]	z-score [4]	z-score [5]	composite z-score [6]	composite z-score [7]	composite z-score (Torsin-1A (Homo sapiens) [8])	composite z-score (Torsin-1A (Homo sapiens) [9])	composite z-score [10]	z-score [11]	composite z-score [12]	z-score [13]	z-score [14]	z-score [15]	z-score [16]	z-score [17]	z-score [18]	z-score [19]	z-score [20]
CO[C@@H]1COC(=O)CC=C[C@H](C)[C@H](OC)COC(=O)[C@@H]2CCCN2C(=O)CC=C[C@H]1C	0.0408	-0.754 (inactive)	0.243 (inactive)	0.609 (inactive)	-0.628 (inactive)	-0.0406	-0.0112	0.719	1.22	1.83	-0.2 (inactive)	-0.276	0.521 (inactive)	0.457 (inactive)	-0.0249 (inactive)	0.158 (inactive)	-0.0291	1.18 (inactive)	-0.686 (inactive)	0.294
COc1ccc(COC(=O)NN=C2C[C@@H](O)[C@@H](O)[C@@H]3[C@@H]4C(=O)N([C@@H](C)c5ccccc5)C(=O)[C@@H]4CC[C@H]23)cc1	0.366	-1.71 (inactive)	-0.183 (inactive)	1.79 (inactive)	-0.183 (inactive)	1.02	0.0667	-0.982	0.106	-0.983	0.486 (inactive)	0.751	7.67 (inactive)	0.805 (inactive)	-0.0805 (inactive)	0.501 (inactive)	-0.34	0.947 (inactive)	0.672 (inactive)	-0.419
COc1ccc2c(c1)O[C@@H](c1cccc(C(F)(F)F)c1)[C@H](O)C2=O	0.104	-2.98 (inactive)	-0.837 (inactive)	2.27 (inactive)	-0.892 (inactive)	0.562	-0.0645	-0.0248	0.215	0.37	0.706 (inactive)	0.0328	2.08 (inactive)	0.18 (inactive)	1.19 (inactive)	0.347 (inactive)	1.15	0.00989 (inactive)	0.123 (inactive)	-0.44
CC(=O)OC[C@H]1O[C@H](C#CCC2CCCCC2)C=C[C@@H]1OC(C)=O	0.293	-2.43 (inactive)	0.135 (inactive)	0.105 (inactive)	0.483 (inactive)	0.176	-0.0589	0.419	0.96	1.17	0.457 (inactive)	-0.19	2.09 (inactive)	0.138 (inactive)	0.0473 (inactive)	0.125 (inactive)	-0.274	0.217 (inactive)	0.556 (inactive)	1.74
O=C1[C@H]2[C@H]3[C@H](O)[C@H](O)CC(=NO[C@@H]4O[C@H](CO)[C@@H](O)[C@H](O)[C@H]4O)[C@@H]3CC[C@H]2C(=O)N1C1CCCCC1	0.258	0.0805 (inactive)	0.577 (inactive)	0.342 (inactive)	0.758 (inactive)	0.247	0.0342	0.603	0.0159	0.635	0.381 (inactive)	-0.126	0.785 (inactive)	0.636 (inactive)	1.04 (inactive)	0.228 (inactive)	0.322	-0.336 (inactive)	0.607 (inactive)	0.573
CC(C)=NO[C@@H](C)c1cn([C@H](CO)Cc2ccccc2)nn1	0.0949	-0.172 (inactive)	-0.643 (inactive)	0.573 (inactive)	-0.537 (inactive)	0.561	-0.0681	0.818	0.39	0.469	-1.99 (inactive)	0.423	-0.407 (inactive)	-1.7 (inactive)	-0.222 (inactive)	-1.75 (inactive)	1.54	-0.689 (inactive)	0.0692 (inactive)	0.628
CC(=O)OC[C@H]1O[C@H](CC=NOC[C@@H](O)COCc2ccco2)C=C[C@@H]1OC(C)=O	0.364	0.0896 (inactive)	-0.196 (inactive)	-0.729 (inactive)	0.25 (inactive)	-0.436	-0.183	3.67	3.65	2.07	0.241 (inactive)	0.0509	0.77 (inactive)	-0.161 (inactive)	0.482 (inactive)	0.515 (inactive)	0.0978	-0.431 (inactive)	0.748 (inactive)	0.0957
COC(=O)[C@H](C)NC(=O)CCC1CC(OC(=O)NCc2ccc3c(c2)OCO3)CC2(CCCC(COC(=O)NCCc3ccc(Cl)cc3)O2)O1 (stereo not given in full)	-0.132	0.173 (inactive)	-0.0135 (inactive)	-0.526 (inactive)	0.336 (inactive)	-0.334	-0.159	-0.157	0.193	0.579	-0.51 (inactive)	-0.101	2.17 (inactive)	0.223 (inactive)	1.29 (inactive)	0.272 (inactive)	0.688	1.73 (inactive)	0.148 (inactive)	0.879
